Assay outcomes from PubChem.
The list is not random: actives were taken first. Their share in the collection is about 19%.
Pf growth 48h – inhibits P. falciparum growth in the first generation, 48 h. P. falciparum luciferase growth in erythrocytes, 48 h. Potency, µM (doses to about 28.7 µM), inactives show at the top dose activity change, negative = inhibition, hits mostly inhibitors. 310,000 compounds, 5.9% hits; further: potency means the concentration at half of the fitted maximal effect; on the % scale 0 is the no-effect control and ±100 the full control effect
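Here the parasites carry a stable luciferase gene and grow inside erythrocytes in Albumax-based RPMI medium with compound for one erythrocytic cycle. Activity is scored as loss of luminescent signal.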
Pf growth 96h – P. falciparum growth inhibition at 96 hours; P. falciparum luciferase reporter growth, 96 h; Potency, µM (titrated, usually from 28.7 µM), inactives show top-dose activity change, negative = inhibition, actives largely listed as inhibitors; 320,000 compounds, 6.9% hits; further: potency means the concentration at half of the fitted maximal effect; on the % scale 0 is the no-effect control and ±100 the full control effect
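Plates of compound plus infected erythrocytes (2% hematocrit, 0.05% parasitemia final) incubate 96 hours, 37 C, 5% CO2. Detection reagent added; reduced luminescence from the parasites' luciferase reporter flags inhibition.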
SARS PLP yeast – SARS-CoV PLP inhibition in yeast; S. cerevisiae expressing SARS-CoV PLpro, growth rescue; Potency, µM (highest dose often 32.9 µM), inactives show at the top dose activity, positive = growth rescue, most hits filed as activators; 330,000 compounds, 0.19% hits; AID 485353; calls by dose curve; further: potency means the concentration at half of the fitted maximal effect; 0% is about no effect; nearly all actives have a fitted effect of over 55% in size
Cycloheximide cs – counter-screen for Shiga toxin inhibitors: cycloheximide protein synthesis inhibition; 300,000 compounds, 12% hits; cell reporter, cycloheximide protein synthesis inhibition counterscreen; max response, %; in the data active means max response mostly above about 13%, no sharp cut-off; inactive means mostly below about 14%; further: read at 38.3 µM for the half of the compounds with a filed dose; 0% is about no effect
AMA1-RON2 inh – AMA1-RON2 (P. falciparum) interaction inhibition | AlphaScreen AMA1-biotinylated RON2 peptide binding | Potency, µM (series often up to 58.2 µM), without a hit: top-dose activity change, negative = inhibition, usual class: inhibitors | 360,000 compounds, 0.2% hits | AID 720542;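 further: potency means the concentration at half of the fitted maximal effect; 0% = vehicle wells and -100% = peptide control; nearly all actives have a fitted effect of over 45% in size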
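AMA1 (3D7) with his tag at 25 nM final met compounds first, then biotinylated RON2 peptide at 25 nM; detection used donor plus acceptor beads, 10 µg/mL apiece, read by AlphaScreen after 30 min at room temperature.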
Shiga inhibitor – inhibitors of Shiga toxin in Vero cells. AID 2315. 290,000 compounds, 9.2% hits. Vero cells, Shiga toxin protein synthesis inhibition reporter. inhibition, % at 38.7 µM; in the data active means inhibition mostly above about 28%, no sharp cut-off; inactive means mostly below about 43%; further: 0% is about no effect
An asterisk follows results filed as active; u = inconclusive; x = not tested or not shown; [ ] = remark or other dose. Unless noted, the call rests on the fitted dose curve; in most records, active means well fitted curve in the direction sought with a large enough effect; inconclusive means small, poorly fitted or top-dose-only effect, or another doubt; inactive means no such curve, though single readings can be large; an effect the other way counts as inactive or inconclusive.

SMILES | Pf growth 48h | Pf growth 96h | SARS PLP yeast | Cycloheximide cs | AMA1-RON2 inh | Shiga inhibitor
CCNC(=S)N(Cc1ccccc1)Cc1nc2ccccc2c(=O)[nH]1 | -14% | -6% | 1% | 2 | -18% | -4
CSCCC(NS(=O)(=O)c1ccc(C)c(C(=O)O)c1)C(=O)O (stereo unspecified) | 8% | 38% | -6% | 4 | -2% | 24
Cc1ccc(-c2nc(CCNC(=O)c3ccco3)cs2)cc1 | u | u | 4% | x | -2% | x
CCOC(=O)N1CCC(N2Cc3cccc(C(=O)NCc4ccc5c(c4)OCO5)c3C2=O)CC1 | 7.4µM* | u | 0% | 1 | -3% | -8
CCOC(=O)N1CCN(C(=O)C2CCN(Cc3cccc(OCc4ccccc4)c3)CC2)CC1 | 5% | 4.7µM* | -12% | -2 | -11% | -8
CCOC(=O)C1=C(N)Oc2ccc3ccccc3c2C1c1cccc(O)c1 (stereo unspecified) | u | -15% | -30% | -1 | -15% | 5
Cc1ccc(C)c(C(=O)Cn2ncc(Cl)c(Cl)c2=O)c1 | u | x | -2% | 15 | 0% | -20
Cc1ccc(C(=O)N/N=C\c2ccccc2[N+](=O)[O-])cn1 | 19% | u | -1% | 23* | 14% | 53
CC(=O)c1c(C)[nH]c(C(=O)OCC(=O)NC(C)c2ccccc2)c1C (stereo unspecified) | x | x | x | x | 2% | x
COc1ccc2nc(/N=C/c3cccc(OC)c3O)sc2c1 | 2% | 6% | -5% | 26* | -5% | 26
CCCCNC(=O)CNC(=S)N(Cc1cc(OC)c(OC)c(OC)c1)C1CCCC1 | -11% | u | -17% | 1 | 16% | -11
CCOC(=O)c1ccc(CC2SC(N)=NC2=O)cc1 (stereo unspecified) | -10% | 8% | 3% | 6 | 0% | -5
COC(=O)Cc1c(C)c2ccc(OC(C)C)cc2oc1=O | 30% | 24% | 0% | 48* | -6% | 96*
Cc1ccccc1CS(=O)(=O)c1ncc(Cl)c(C(=O)Nc2ccc(F)cc2)n1 | 6% | 1% | -13% | 29* | -7% | 32
CCCCCc1c(C)nc(N2CCOCC2)[nH]c1=O | -20% | 8.3µM* | 3% | 0 | -29% | -9
Cc1ccc(-c2csc(N(CCO)CCCn3c(C(F)(F)F)nc4ccccc43)n2)cc1 | u | 6.6µM* | -3% | 13 | 2% | 14
Cc1c(O)c(CN2CCCC2)cc2c3c(c(=O)oc12)CCC3 | 3.3µM* | u | -12% | 4 | 1% | -17
Cc1ccc(Cl)cc1N1CCN(C(=O)CN(C2CCCCC2)S(C)(=O)=O)CC1 | u | 10µM* | -34% | -3 | -3% | 2
Cc1cc2ncc(-c3ncc(C(F)(F)F)cc3Cl)cn2n1 | 68% | 1% | -5% | 15* | 3% | 10
Cc1cc(OCC(=O)Nc2cc(C(C)(C)C)on2)ccc1[N+](=O)[O-] | 14% | u | u | 5 | -5% | 12
CC(C)C(=O)N1CCN(c2ccc(NC(=O)c3cccs3)cc2)CC1 | u | 104% | -9% | -3 | 18% | -5
C/C(=N/NC(=O)c1ccc(Cn2cccn2)o1)c1cccc(NC(=O)c2ccncc2)c1 | -25% | 0% | -11% | 19* | 50% | 11
O=C(CN1C(=O)CC(c2ccco2)Sc2ccccc21)NC1CCCCC1 (stereo unspecified) | u | u | -2% | -3 | -8% | 3
Cc1ccc2c(c1)C(O)(CC(=O)/C=C/C=C/c1ccccc1)C(=O)N2 (stereo unspecified) | 6% | u | 1% | 27* | 0%[11.6 µM] | 22
COc1ccc2nc(N=Nc3ccc(N(C)C)cc3)sc2c1 | 5% | 336% | 0% | 31* | u | 126*
SMILES | Pf growth 48h | Pf growth 96h | SARS PLP yeast | Cycloheximide cs | AMA1-RON2 inh | Shiga inhibitor
CCOC(=O)c1cncc(C#CCO)c1 | 3% | 1% | 1% | 1 | -11% | -7
Cc1cc(Br)ccc1SCC(=O)N1CCN(S(=O)(=O)c2ccccc2)CC1 | u | u | -7% | 33* | 2% | 38*
CC(C)(C)C(=O)Nc1nnc(CSCc2ccccc2F)s1 | x | 1% | 10% | 90* | 0% | 105*
O=C(/C=C/c1ccccc1)Nc1ccc(CN2CCOCC2)cc1 | 85% | 37% | u | 47* | -3% | 35*
COc1ccccc1CNC(=O)C1CC(c2c(Cl)cccc2Cl)=NO1 (stereo unspecified) | 32% | u | -12% | 11 | 40% | -18
CCCCc1ccc(NC(=S)NCc2ccccc2OC)cc1 | u | -20% | 23% | -3 | -6% | -30
CC(=O)N1CCN(Cc2cc(=O)oc3cc(C)c(C)cc23)CC1 | x | x | x | x | 12% | x
COc1cc(C(CCN2CCCC2)c2c(OC)cc(OC)c3c2OC(=O)CC3c2ccc(N(C)C)cc2)cc(OC)c1OC (stereo unspecified) | x | x | x | -5 | x | -10
CCc1nnc(NC(=O)CSc2nnc(-c3ccccc3NC(=O)c3ccccc3)o2)s1 | 6% | u | 4% | -2 | 16% | -9
COc1ccc(NC(=O)c2ccc(S(=O)(=O)N3CCCCC3)cc2)cc1OC | x | x | -7% | x | -7% | x
CC(C)C1C(=O)N(Cc2cn(CCC3OCCO3)nn2)CCS(=O)(=O)N1Cc1ccc(-c2ccc(F)cc2Cl)cc1 (stereo unspecified) | x | x | x | x | -6% | x
COc1ccc(CCNC(=O)c2ccccc2)cc1 | 19% | u | 0% | 28* | 2% | 117*
COc1ccc2c(c1)CCCC2=O | x | x | x | x | -8% | x
CCCCOc1ccc(C(=O)NCC(=O)N2CC(C)CC(C)C2)cc1 (stereo unspecified) | u | u | -7% | x | 59% | x
COc1ccc2[nH]c(CN3CCC(CO)(CCOc4ccccc4)CC3)c(C)c2c1 | u | u | 0% | -6 | -19% | -10
CC1=CC(=C2C(=O)c3ccccc3C2=O)C=C(C)N1Cc1ccco1 | 110% | u | -13% | 37* | -2% | 66*
O=C1NC(c2ccccc2)=C(c2ccccc2)C1=O | 16% | 10µM* | 2% | 1 | 1% | -6
C=CCn1c(SCC(=O)N2CCN(c3ccccc3)CC2)nc2c([nH]c3ccccc32)c1=O | 104% | -8% | -8% | -1 | -10% | 6
C=CCn1c(SCC(=O)c2ccccc2)nnc1-c1ccc2c(c1)OCO2 | -2% | 11% | -10% | 35 | 13% | 38
NCCCC[C@@H](C(=O)NCCCCCCCCCCC(=O)N1CCNCC1)n1cc(CCO)nn1 | u | u | 0% | x | 8% | x
Cc1c(N=C/C=C/c2ccccc2)cnn1C | 25% | 94% | -6% | 23* | -2% | 33
CC(C)Oc1ccc(OCCn2c(S(=O)(=O)O)nc3c(N)ncnc32)cc1 | -2% | u | -1% | -2 | 34% | -10
Cc1ccc(CSCCNC(=O)c2ccc(N(C)S(=O)(=O)c3ccccc3)cc2)cc1 | 6% | 77% | -6% | 5 | -3% | 14
CC(Cc1ccccc1)NC(=O)CN1C(=O)c2ccccc2S1(=O)=O (stereo unspecified) | 62% | 0% | -1% | -1 | -6% | 11
